Most compounds without a hit are left out; they make up all but 1.6% or so of the library.
KCNQ2 enhance: KCNQ2 (rat) channel potentiation | CHO-K1 KCNQ2, FluxOR thallium flux fluorescence; hits give high values | B-score at 10 µM | actives 0.54% (n = 310,000) | AID 2239;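 active = fluorescence ratio B-score at least 3 SD of library B-scores, with initial fluorescence B-score within 3 of them, cut at about 5.3 in these data; same plate scores as AID 2156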;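 also: B-score of peak minus minimum over baseline fluorescence ratio after K+ and Tl+ stimulus; positive B-score means potentiation of KCNQ2 with more thallium influx and brighter signal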
KCNQ2 block: KCNQ2 (rat) channel inhibition | AID 2156 | CHO-K1 KCNQ2, FluxOR thallium flux, 20 min; hits give low values | actives 1.1% (n = 310,000) | B-score at 10 µM;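 active = fluorescence ratio B-score at most minus 3 library SDs, with starting brightness B-score within 2 library SDs, cut at about -5.5 in these data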
Kir21 conf inh: confirmation of mouse Kir2.1 potassium channel inhibitors | Kir2.1-expressing cells, FluxOR thallium flux fluorescence; hits give low values | shares compounds with KCNQ2 enhance | Tl flux remaining, % of negative control (hits give low values), % at 10 µM | AID 2032 | actives 41% (n = 2,300);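 active = Primary-screen hit whose thallium flux fell at least 3 control SD below untreated wells in both duplicates, with normal baseline fluorescence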;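 also: 0% = blank wells without stimulus and 100% = stimulated no-compound controls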
Target sequence (P35561 whole entry, looked up): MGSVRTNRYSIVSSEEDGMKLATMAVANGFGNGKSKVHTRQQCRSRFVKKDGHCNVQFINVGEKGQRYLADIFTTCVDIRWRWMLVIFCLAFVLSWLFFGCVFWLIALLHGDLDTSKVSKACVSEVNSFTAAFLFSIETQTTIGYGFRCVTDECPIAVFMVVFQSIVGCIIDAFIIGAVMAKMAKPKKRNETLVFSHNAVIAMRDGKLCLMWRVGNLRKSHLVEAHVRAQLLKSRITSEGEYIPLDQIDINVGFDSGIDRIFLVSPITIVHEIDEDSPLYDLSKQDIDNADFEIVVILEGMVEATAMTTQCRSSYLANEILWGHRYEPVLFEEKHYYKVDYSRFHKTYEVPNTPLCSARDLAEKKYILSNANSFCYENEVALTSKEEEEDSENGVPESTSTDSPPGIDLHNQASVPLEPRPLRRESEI
HEK293 ctr: counter-screen for Kir2.1 inhibitors: effect in parental HEK293 cells. FluxOR thallium flux fluorescence; 0% = unstimulated blank wells. actives 19% (n = 2,300). shares compounds with KCNQ2 enhance. FluxOR signal as % of negative control (100 = no effect), % at 10 µM;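 active = dye signal at least 3 control SD above or below untreated wells in both duplicates, raw fluorescence within 3, either direction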;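 also: percent is based on the flux ratio of peak minus minimum fluorescence over baseline F0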
CHO-K1 ctr: parental CHO-K1 activity in KCNQ2 potentiator counter-screen. shares compounds with KCNQ2 enhance. parental CHO-K1 cells, FluxOR thallium flux fluorescence; zero = vehicle mean+3SD, 100% = vehicle-minus-blank window. activity increase over 3SD of controls, % at 10 µM. actives 43% (n = 1,200). AID 2282;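 active = signal rise of at least 3 SD above the untreated control mean, in both duplicate wells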;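 also: counter screen of KCNQ2 potentiator hits so any rise reflects channel-independent effects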
KCNQ1 pot spec: selectivity of KCNQ2 potentiators: effect on human KCNQ1; shares compounds with KCNQ2 enhance; CHO KCNQ1 stable, FluxOR thallium flux fluorescence; beyond 3SD, as % of vehicle-control signal; activation over 3SD threshold, % at 10 µM; actives 28% (n = 1,200); AID 2283;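 active = fluorescence ratio rise of at least 3 SD of vehicle wells above their mean, in both replicate wells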;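 also: 0% = vehicle mean plus 3 SD and 100% = vehicle minus unstimulated blank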
KCNQ2 pot conf: rat KCNQ2 channel potentiator confirmation; shares compounds with KCNQ2 enhance; CHO-KCNQ2 cells, FluxOR thallium flux fluorescence; actives 68% (n = 1,200); potentiation, less the hit threshold, % at 10 µM; AID 2287;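 active = fluorescence ratio rising 3 SD or more over the vehicle control mean in both replicates, plus primary screen hit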;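 also: peak minus minimum thallium fluorescence divided by baseline after K/Tl stimulus; 0% = vehicle mean plus 3 SD and 100% = vehicle minus unstimulated blank difference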
Kir21 spec: tests whether KCNQ2 potentiators also affect mouse Kir2.1; activity over 3SD threshold, % at 10 µM; shares compounds with KCNQ2 enhance; actives 2% (n = 1,200); AID 2345; HEK293 Kir2.1, FluxOR thallium flux fluorescence;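 active = fluorescence ratio rise of at least 3 SD above the vehicle-control mean, seen in both replicates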;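 also: 0% = vehicle mean plus 3 SD and 100% = vehicle minus no-stimulus blank window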
KCNQ2 W236L MoA: potentiates the retigabine-insensitive rat KCNQ2 W236L mutant channel. actives 10% (n = 940). current increase over 3SD of negative controls (%), hits give high values, % at 25 µM. shares compounds with KCNQ2 enhance. CHO KCNQ2-W236L, automated patch clamp current. AID 2558;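 active = current increase at least 3 SD of the untreated controls above them in both duplicate recordings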
The depositor's hits bear a star; i = inactive; nt = not tested or not shown.

SMILES | KCNQ2 enhance | KCNQ2 block | Kir21 conf inh | HEK293 ctr | CHO-K1 ctr | KCNQ1 pot spec | KCNQ2 pot conf | Kir21 spec | others
CCOc1c(Cl)cc(C(=O)Nc2ccccc2-c2ccccc2)cc1Cl | nt | i | nt | nt | nt | nt | nt | nt
COc1cccc(OC)c1C(=O)Nc1ccccc1C(=O)N1CCCCCC1 | nt | i | nt | nt | nt | nt | nt | nt
CCNC(=O)c1ccc(C23CC4CC(CC(C4)C2)C3)o1 | 0.01 | i | nt | nt | nt | nt | nt | nt
Cc1cc(C)c(OCCCCN(C)Cc2ccccc2)c(C)c1 | nt | i | 22%* | i | nt | nt | nt | nt
Fc1ccc2nc(Nc3nc4c(F)cc(F)cc4s3)sc2c1 | 4.9 | i | nt | nt | nt | nt | nt | nt
CC(=O)C1=C(c2ccccc2)NC(=O)NC1c1ccccc1 (stereo unspecified) | 0.49 | i | nt | nt | nt | nt | nt | nt
CC(C)Oc1ccc(CNC(=O)CC(c2ccccc2)c2cc(Cl)ccc2O)cc1 (stereo unspecified) | 15* | i | i | 128%* | 11* | 18* | 59* | -21 | KCNQ2 W236L MoA=i
Cc1sc2ncnc(SCC(=O)c3cccs3)c2c1C | 6.9* | i | i | i | -17 | -5 | -9 | -31 | KCNQ2 W236L MoA=i
CCC1=NN(C(=O)c2ccccc2O)C(O)(c2ccccc2)C1 (stereo unspecified) | 11* | i | i | 148%* | -13 | -10 | 14* | -37 | KCNQ2 W236L MoA=i
CN(C)CCn1c(=N)n(CC(O)c2ccc(Cl)c(Cl)c2)c2ccccc21 (stereo unspecified) | 1.2 | i | nt | nt | nt | nt | nt | nt
Cc1ccccc1CN(C)CC(=O)NC(C)CCc1ccccc1 (stereo unspecified) | -6.6 | -6.6* | 34%* | i | nt | nt | nt | nt
CCn1c(CNc2ccc(Cl)cc2)nnc1SCc1ccccc1 | nt | i | 63%* | i | nt | nt | nt | nt
COc1ccc(C2C3=C(CC(C)(C)CC3=O)OC(N)=C2[N+](=O)[O-])cc1 (stereo unspecified) | 0.47 | i | nt | nt | nt | nt | nt | nt
COC(=O)c1cccc(Nc2ncnc3ccc(C)cc23)c1 | nt | i | nt | nt | nt | nt | nt | nt
CN(C)CCCN1c2ccccc2Sc2ccc(Cl)cc21 | 0.4 | i | 28%* | i | nt | nt | nt | nt
Cc1nn(C(=O)c2cccc([N+](=O)[O-])c2)c(C)c1Sc1ccccc1 | nt | i | nt | nt | nt | nt | nt | nt
COc1ccc(Cl)cc1NC(=O)c1[nH]c(C)c(C(C)=O)c1C | 1.2 | i | nt | nt | nt | nt | nt | nt
COc1ccc(CCN(C)C(=O)c2oc3ccccc3c2C)cc1OC | 0.42 | i | 38%* | i | nt | nt | nt | nt
c1ccc(-c2csc3ncnc(N4CCc5ccccc5C4)c23)cc1 | nt | i | i | i | nt | nt | nt | nt
Cc1ccccc1OCCNc1cc(N2CCNCC2)ccc1[N+](=O)[O-] | nt | i | 36%* | i | nt | nt | nt | nt
CC(C)C(C(=O)OCC(=O)c1ccccc1)N1C(=O)C2C3C=CC(C3)C2C1=O (stereo unspecified) | nt | i | nt | nt | nt | nt | nt | nt
O=S1(=O)CCS(=O)(=O)C1c1ccccc1 | 0.87 | i | nt | nt | nt | nt | nt | nt
COc1ccccc1N1CCN(Cc2ccc(O)c3ncccc23)CC1 | 6.5* | i | i | 126%* | -5 | -22 | 3.8* | -45 | KCNQ2 W236L MoA=i
C#CCNC(=O)C1=C[C@@H](c2ccc(C#C)cc2)C[C@@H](OCc2ccc(CO)cc2)O1 | nt | i | 66%* | i | nt | nt | nt | nt
COc1ccc(Cc2c(C)nc(N)nc2Cl)cc1 | 1.2 | i | nt | nt | nt | nt | nt | nt
SMILES | KCNQ2 enhance | KCNQ2 block | Kir21 conf inh | HEK293 ctr | CHO-K1 ctr | KCNQ1 pot spec | KCNQ2 pot conf | Kir21 spec | others
CCCCN1C(=O)N(c2ccccc2Cl)C(C)(O)CC1(C)C (stereo unspecified) | nt | i | nt | nt | nt | nt | nt | nt
COc1ccc(/C=N/n2c(-c3ccccc3)n[nH]c2=S)cc1 | nt | i | nt | nt | nt | nt | nt | nt
O=C1CC(C2CCCO2)C(=O)N1c1ccccc1 (stereo unspecified) | 0.06 | i | nt | nt | nt | nt | nt | nt
O=C(CC1CCCC1)Nc1ccc2c(c1)CCC2 | 26* | i | i | i | -48 | -16 | 80* | -39 | KCNQ2 W236L MoA=i
Clc1ccc(CN(CC2CCCO2)C(c2cccs2)c2nnnn2C2CCCC2)cc1 (stereo unspecified) | nt | i | nt | nt | nt | nt | nt | nt
O=C1[C@H]2[C@@H](c3ccc(F)cc3)N3C(=O)N(c4ccc(Br)cc4)C(=O)[C@@]3(Cc3ccccc3)[C@H]2C(=O)N1C1CCCCC1 | 0.04 | i | nt | nt | nt | nt | nt | nt
Clc1ccc(OCCn2cnc(Cl)c2Cl)cc1 | nt | i | nt | nt | nt | nt | nt | nt
CCCc1nc(SCC(=O)c2ccccc2)c2c(=O)n(C)c(=O)n(C)c2n1 | 25* | i | i | i | 67* | 79* | 56* | -26 | KCNQ2 W236L MoA=i
COc1cccc(/C(=N/O)C2CC2c2ccc(Cl)cc2)c1 (stereo unspecified) | 6.7* | i | i | i | 33* | -4 | 8.1* | -33 | KCNQ2 W236L MoA=i
Cc1ccc(S(=O)(=O)NCCc2ccccc2)cc1 | nt | i | nt | nt | nt | nt | nt | nt
COc1ccc(/C=C/C(=O)OCC(=O)Nc2ccc(N3CCOCC3)cc2)cc1OC | nt | i | nt | nt | nt | nt | nt | nt
O=c1c2ccccc2nc(-c2ccccc2Cl)n1O | nt | i | nt | nt | nt | nt | nt | nt
COc1cc(CNCc2ccccn2)ccc1OCc1c(Cl)cccc1Cl | 0.47 | i | 40%* | i | nt | nt | nt | nt
Cc1ccc(NC(=O)NNC(=O)COc2ccc(Cl)cc2)cc1 | 0.66 | i | nt | nt | nt | nt | nt | nt
COc1ccc2nc(NC(=S)NC(=O)c3ccco3)sc2c1 | 13* | i | i | i | 3.0* | 2.4* | 6.4* | -28 | KCNQ2 W236L MoA=i
CCCN(CCC)CC(O)CN1C(=O)N(CN2C(=O)N(CC(O)CN(CCC)CCC)C(=O)C2(C)C)C(C)(C)C1=O (stereo unspecified) | nt | i | nt | nt | nt | nt | nt | nt
Cc1ccc(-c2cnc(-c3ccccc3C(=O)O)o2)cc1 | 0.07 | i | nt | nt | nt | nt | nt | nt
O=c1c2c(n3nnnc3n1Cc1ccccc1)-c1ccccc1CC21CCCC1 | nt | i | nt | nt | nt | nt | nt | nt
Cc1ccc(C2C3=C(CC(C)(C)CC3=O)N=C3c4ccccc4C(=O)C32)cc1 (stereo unspecified) | nt | i | nt | nt | nt | nt | nt | nt
Cn1c(Cn2nnc3ccccc32)nnc1SCC(=O)Nc1nccs1 | 0.18 | i | nt | nt | nt | nt | nt | nt
CC(C)NC(=O)CSc1ccccc1C(=O)NNC(=O)Cn1ccc(C(F)(F)F)n1 | nt | i | nt | nt | nt | nt | nt | nt
CC1CCN(c2ccc(N3C(=O)C4CCCCC4C3=O)cc2[N+](=O)[O-])CC1 (stereo unspecified) | 0.02 | i | nt | nt | nt | nt | nt | nt
CCn1c(=O)c2cc(C(=O)N(C)c3ccc(OC)cc3OC)sc2c2ccccc21 | nt | i | nt | nt | nt | nt | nt | nt
COc1ccc(OCC(=O)N2CCN(c3nnc(-c4ccc(C)cc4)c4ccccc34)CC2)cc1 | nt | i | nt | nt | nt | nt | nt | nt

Source: PubChem BioAssay
